TDP1 cell noCPT: qHTS for Inhibitors of human tyrosyl-DNA phosphodiesterase 1 (TDP1): qHTS in cells in absence of CPT; actives 15% (n = 420,000); DT40 Tdp1-/- hTDP1 cells, no CPT, ATP luminescence, 48 h; Potency, µM (highest dose often 46.2 µM), usual class: inhibitors; AID 686978, 2013; note: nearly all actives have a fitted effect of over 55% in size
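Seeded 400 DT40-hTDP1 cells/well (vehicle DMSO, no 20 nM CPT); pinned compounds; ≥48 hr at 37 °C; CellTiter-Glo luminescence as viability measure.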
TDP1 block: inhibitors of human tyrosyl-DNA phosphodiesterase TDP1; actives 0.28% (n = 350,000); Q9NUW8; recombinant TDP1, AlphaScreen DNA substrate cleavage; Potency, µM (titrated, usually from 130 µM), usual class: inhibitors; note: nearly all actives have a fitted effect of over 40% in size
Target sequence (Q9NUW8 whole entry, looked up): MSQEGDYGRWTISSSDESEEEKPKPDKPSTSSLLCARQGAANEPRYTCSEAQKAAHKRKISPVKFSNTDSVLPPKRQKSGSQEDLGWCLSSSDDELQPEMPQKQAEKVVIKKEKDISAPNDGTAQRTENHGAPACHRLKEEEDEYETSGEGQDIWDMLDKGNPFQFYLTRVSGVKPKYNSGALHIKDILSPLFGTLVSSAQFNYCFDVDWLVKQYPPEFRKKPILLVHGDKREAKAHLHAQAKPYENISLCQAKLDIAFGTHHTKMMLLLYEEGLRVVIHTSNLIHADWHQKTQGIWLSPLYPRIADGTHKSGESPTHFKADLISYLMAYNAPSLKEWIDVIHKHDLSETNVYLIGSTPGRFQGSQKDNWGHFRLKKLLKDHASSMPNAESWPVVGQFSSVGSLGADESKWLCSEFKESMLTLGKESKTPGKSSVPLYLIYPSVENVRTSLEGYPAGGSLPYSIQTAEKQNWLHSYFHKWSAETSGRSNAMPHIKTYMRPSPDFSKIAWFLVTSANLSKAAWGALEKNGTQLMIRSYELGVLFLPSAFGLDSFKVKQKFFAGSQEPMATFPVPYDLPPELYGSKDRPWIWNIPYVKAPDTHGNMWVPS
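AlphaScreen read-out: signal falls as enzyme removes the 3' tyrosine-FITC from a 5'-biotinylated DNA oligo (15 nM, 5 min, RT). Enzyme was E. coli-made recombinant Tdp1 at 1 nM, exposed to compound for 15 min beforehand; beads 10 ug/ml, 10 min.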
CtBP-E1A inh: inhibitors of CtBP/E1A interaction; AlphaScreen GST-E1A/His-CtBP binding, 1536-well; hits give low values; activity change, % (concentration not given with the values); AID 651724; actives 0.49% (n = 340,000); in the data active = activity change below about -65%; inconclusive = mostly about -30% to -63%
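Protein mix (5X: 125 nM each GST-E1A, His-CtBP) was incubated with pinned compound 2 h at 37 deg C in dark, in 50 mM Tris pH 8.0 buffer with 300 mM NaCl. Glutathione donor and nickel acceptor beads followed; AlphaScreen signal read after 1 h.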
Six1-Eya2 inh: inhibitors of human Six1/Eya2 interaction; AlphaScreen GST-Six1/His-Eya2 binding, biochemical; hits give low values; activity change, % (no concentration beside the values); actives 0.56% (n = 360,000); AID 651725; in the data active = activity change below about -65%; inconclusive = mostly about -30% to -63%
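AlphaScreen with GST-Six1 and His-Eya2 (5X mix: 250 nM and 500 nM), glutathione donor and nickel acceptor beads; buffer 50 mM Tris pH 8.0, 300 mM NaCl, 1 mM TCEP; 1 h at 37 C in the dark.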
IL1B secr inh: inflammasome signaling inhibition, IL-1 beta readout | activity change, % at 57.5 µM | THP-1 LPS/ATP IL-1B secretion, AlphaLISA, 16 h; hits give low values | AID 743279 | actives 4.7% (n = 360,000); in the data active = activity change below about -50%; inconclusive = mostly about -30% to -49%
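THP-1 cells pretreated 1 hr with compounds (up to 57.5 uM final), then stimulated with LPS (250 ng/mL final) plus ATP (1.25 mM final); secreted IL-1B measured by AlphaLISA after 16 hr, decreased signal indicating inhibition.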
TDP1 cell CPT: DT40-hTDP1 cell growth loss with CPT. chicken DT40 Tdp1-/-;hTDP1 cells + 20 nM CPT, ATP luminescence, 48 h. Potency, µM (series often up to 46.2 µM), usual class: inhibitors. actives 12% (n = 420,000). AID 686979; note: nearly all actives have a fitted effect of over 55% in size
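Cell growth measured by CellTiter-Glo luminescence after a minimum 48 h, 37 C compound exposure with 20 nM CPT in Tdp1-knockout DT40 cells stably expressing hTDP1, seeded 400/well; qHTS titration format.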
Each line names hits and unclear results; the compound was inactive in the other large screens; ! = not active in a repeat. Only some compounds are listed: those with a hit (about 18% of all), similar ones and a draw of the others. Unless noted, calls come from the whole dose curve; as a rule, active = well fitted curve in the direction sought with a large enough effect; inconclusive = small, poorly fitted or top-dose-only effect, or another doubt; inactive = no such curve, though single readings can be large; an effect the other way counts as inactive or inconclusive.

Cc1ccc(NC(=S)N(CCN(C)C)Cc2cc3cc(C)ccc3[nH]c2=O)cc1	TDP1 cell noCPT inconclusive, IL1B secr inh -68, TDP1 cell CPT inconclusive
Cc1ccc2[nH]c(=O)c(CN(CCCN(C)C)C(=O)Nc3ccc(F)cc3)cc2c1	TDP1 cell noCPT 13µM, TDP1 cell CPT inconclusive
CCc1c(C)sc2c1CCN(Cc1cccc(F)c1)C2c1ccccc1 (stereo not given)	TDP1 cell noCPT 11.6µM, TDP1 cell CPT inconclusive (no result: CtBP-E1A inh, Six1-Eya2 inh, IL1B secr inh)
Cc1nc2ccccc2c(=O)n1NC(=O)/C=C/c1ccccc1Cl	TDP1 cell noCPT inconclusive, CtBP-E1A inh inconclusive, TDP1 cell CPT inconclusive
Cc1ccc(CS(=O)(=O)c2ncc(Cl)c(C(=O)Nc3nc4ccc(C)cc4s3)n2)cc1	TDP1 cell noCPT 3.7µM, TDP1 cell CPT 2.9µM (no result: CtBP-E1A inh, Six1-Eya2 inh, IL1B secr inh)
Cc1cc(NC(=O)CS(=O)(=O)c2cn(Cc3cccc(F)c3)c3ccccc23)no1	TDP1 cell noCPT inconclusive, IL1B secr inh -55, TDP1 cell CPT inconclusive
CCNCc1cc(Cl)c(OCc2ccccc2)c(OCC)c1	TDP1 cell noCPT inconclusive, IL1B secr inh -93, TDP1 cell CPT inconclusive
Cc1cccc(COC[C@H](Cc2ccccc2)N2CCN(C(=O)c3ccc(C(F)(F)F)cc3)CCC2=O)c1	TDP1 cell noCPT 18µM, IL1B secr inh -67, TDP1 cell CPT inconclusive (no result: TDP1 block)
CC[N+](C)(C)c1ccc(/C=C/c2ccnc3ccccc23)cc1	TDP1 cell noCPT 0.112µM, TDP1 cell CPT 0.0794µM (no result: TDP1 block, CtBP-E1A inh, Six1-Eya2 inh, IL1B secr inh)
O=C(N1CCN(c2ccccn2)CC1)C(Cl)(Cl)Cl	none
S=C1NCN(CCc2ccccc2)CN1Cc1ccccc1	TDP1 cell noCPT inconclusive, TDP1 cell CPT inconclusive (no result: CtBP-E1A inh)
CCN(CC)S(=O)(=O)c1cc(NS(=O)(=O)c2ccc(Cl)c(C(=O)O)c2)ccc1C	none
CCCC(=O)NC(=S)Nc1c(C)cc(Br)cc1C	TDP1 cell noCPT 16µM, TDP1 cell CPT inconclusive (no result: TDP1 block)
COC(=O)c1c(NC(=O)c2ccc(S(=O)(=O)N3CCC(C)CC3)cc2)sc2c1CCN(C)C2	TDP1 cell noCPT inconclusive, TDP1 cell CPT inconclusive (no result: CtBP-E1A inh, Six1-Eya2 inh, IL1B secr inh)
O=C(CS(=O)(=O)c1ccccc1)NCc1ccco1	none
Cc1cccc(CN2CCC(n3nccc3NC(=O)CCCc3ccccc3)CC2)c1	TDP1 cell noCPT 21µM, IL1B secr inh inconclusive, TDP1 cell CPT inconclusive (no result: TDP1 block)
CCCCN1C(=O)C(CC(=O)NC(c2ccccc2)c2ccccc2)CC(C(=O)N2CCCCCC2)=C1C (stereo not given)	TDP1 cell noCPT inconclusive, TDP1 cell CPT inconclusive (no result: TDP1 block)
COC(=O)c1ccc2c(=O)n(CCN3CCOCC3)c(SCC(=O)c3ccccc3)nc2c1	none
CC(C)CC(=O)N/N=C/c1c(N)n(C)c(=O)n(C)c1=O	none (no result: TDP1 block)
c1ccc2c(c1)CCc1c-2nc2ccccc2c1N1CCOCC1	TDP1 cell noCPT inconclusive, TDP1 cell CPT 11.6µM (no result: CtBP-E1A inh)
Nc1ncnc2c1ccn2[C@H]1CN(Cc2ccc3c(c2)OCO3)C[C@@H](CO)O1	TDP1 cell noCPT 13µM, IL1B secr inh inconclusive, TDP1 cell CPT inconclusive (no result: TDP1 block)
Cc1ccc(S(=O)(=O)NCCC(=O)Nc2cc(S(=O)(=O)N(C)C)ccc2C)cc1C	TDP1 cell noCPT 16.4µM (no result: TDP1 block)
COc1cccc(C(=O)N2CCC[C@H]2C(=O)N2CCC[C@H]2C(=O)NCc2ccncc2)c1	none (no result: TDP1 block)
COc1ccccc1-n1c(N)c(C(N)=O)sc1=S	none
CCOC(CCn1c(SCc2ccc([N+](=O)[O-])cc2)nc2ccccc2c1=O)OCC	TDP1 cell noCPT 13µM, IL1B secr inh inconclusive, TDP1 cell CPT 14.6µM

Assay outcomes from PubChem.
